This is an account of results in PubChem BioAssay AID2577 (National Center for Advancing Translational Sciences (NCATS), 2010).

Molecules are shown by their SMILES. Unmarked numbers belong to inactive results. The call rests on the fitted dose curve; in most records, active means well fitted curve in the direction sought with a large enough effect; inactive means no such curve, though single readings can be large or run the other way.

For this experiment, the target named is Lysosomal alpha-glucosidase (Homo sapiens) (UniProt P10253). Briefly: qHTS Assay for Inhibitors and Activators of N370S glucocerebrosidase as a Potential Chaperone Treatment of Gaucher Disease: Alpha-Glucosidase Counterscreen. The note with it: purified human alpha-glucosidase, 4MU-alpha-glucoside fluorescence. From the text: NIH Chemical Genomics Center [NCGC] NIH Molecular Libraries Probe Production Centers Network [MLPCN] MLPCN Grant: MH086442-01 Assay Submitter (PI): Wei Zheng Glucocerebrosidase (GC) catalyzes the hydrolysis of beta-glucocerebroside to glucose and ceramide in lysosomes. Mutations in the glucocerebrosidase gene result in Gaucher disease, an autosomal recessive lysosomal storage disorder. Many of the mutations encountered in patients with Gaucher disease are missense alterations that may cause misfolding, decreased stability and/or mistrafficking of this lysosomal protein. […] These inhibitors include iminosugar analogs and three non-iminosugar inhibitors identified from a previous HTS of 62,000 compounds with the wild type recombinant enzyme. However, the enhancement of enzyme activity by the chaperone action of an enzyme inhibitor must be balanced against the direct inhibition of the enzyme. An enzyme activator could also function as a chaperone by binding to the enzyme and helping to correct its misfolding and mistrafficking. While activators for GC have not yet been identified, they may have better therapeutic potential than inhibitors. Therefore the discovery and development of chemical activators may provide a new strategy for the chaperone therapy. To characterize compound selectivity, selected hits from the primary screen were screened against purified alpha-glucosidase, a related sugar hydrolase. Alpha-glucosidase is responsible for hydrolysis of terminal, non-reducing 1,4-linked alpha-D-glucose residues with release of alpha-D-glucose.
NCGC Assay Protocol Summary: This is a fluorogenic enzyme assay with 4-methylumbelliferyl-alpha-D-[…] as the substrate and human alpha-glucosidase as the enzyme preparation. Upon the hydrolysis of this fluorogenic substrate, the resulting product, 1. 4-methyllumbelliferone, can be excited at 365 nm and emits at 440 nm which can be detected by a standard fluorescence plate reader. Data were normalized to the controls for basal activity (without enzyme) and 100% activity (with enzyme). The AC50 values were determined from concentration-response data modeled with the standard Hill equation. Assay buffer: 50 mM citric acid (titrated with potassium phosphate to pH 5.0), 0.005% Tween-20, pH 5.0. (pH 5.0 is an optimal condition for this enzyme assay) 1536-well assay protocol for the human alpha-glucosidase: (1) Add 2 ul/well of enzyme (4 nM final) (2) Add 23 nL compounds in DMSO solution. The final titration was 0.7 nM to 77 uM. (3) Add 1 ul of substrate (400 uM final) (4) Incubate at room temperature for 20 min. (5) Add 2 ul stop solution (1M NaOH and 1M Glycine mixture, pH 10) (6) Detect the assay plate in a ViewLux plate reader (PerkinElmer) with Ex=365 nm and Em=440nm. Keywords: Alpha-glucosidase, Pompe Disease, pharmacological chaperone, chaperone therapy, high throughput screening, alpha-glucosidase inhibitor, MLSMR, MLSCN, NIH Roadmap, qHTS and NCGC
(In general: Quantitative high-throughput screening tests each substance at several concentrations.)
Take `O=S(=O)(c1ccc(F)cc1)N1CCN(c2nc(-c3ccccc3)nc3cc(Cl)ccc23)CC1`: the max response was -12.7%.
The figure for `O=S(=O)(c1ccc(F)cc1)N1CCN(c2nc(-c3cccc(Br)c3)nc3ccccc23)CC1` is -5.01%; for `O=S(=O)(c1cccc(Cl)c1)N1CCN(c2nc(-c3ccccc3)nc3ccccc23)CC1` it is -3.54%.
In the case of `CC(C)(C)c1ccc(S(=O)(=O)N2CCN(c3nc(-c4cccs4)nc4ccccc34)CC2)cc1` it was -6.75%.
The figure for `O=S(=O)(c1ccc(Br)cc1)N1CCN(c2nc(-c3ccccc3)nc3ccccc23)CC1` is -1.71%.
In the case of `O=S(=O)(c1ccc2ccccc2c1)N1CCN(c2nc(-c3cccs3)nc3ccccc23)CC1`, the max response is -7.23%.
The figure for `O=S(=O)(c1ccc2c(c1)CCCC2)N1CCN(c2nc(-c3ccccc3)nc3ccccc23)CC1` is -8.51%; for `COc1ccc(-c2nc(N3CCN(S(=O)(=O)c4ccc(F)cc4)CC3)c3ccccc3n2)cc1` it is -2.56%; for `O=S(=O)(c1cccc(Cl)c1)N1CCN(c2nc(-c3cccs3)nc3ccccc23)CC1` it is -11.5%.
The figure for `O=S(=O)(c1ccccc1Br)N1CCN(c2nc(-c3ccccc3)nc3ccccc23)CC1` is -18.6%.
`O=S(=O)(c1ccc2ccccc2c1)N1CCN(c2nc(-c3ccccc3)nc3ccccc23)CC1`: the max response is -4.15%.
The figure for `CCOc1ccc(S(=O)(=O)N2CCN(c3nc(-c4ccccc4)nc4ccccc34)CC2)cc1` is -10.9%; for `O=S(=O)(c1ccc2c(c1)OCCO2)N1CCN(c2nc(-c3cccs3)nc3ccccc23)CC1` it is -3.67%.
For `O=S(=O)(c1ccc2c(c1)CCCC2)N1CCN(c2nc(-c3cccs3)nc3ccccc23)CC1`, the max response was -7.5%.
In the case of `COc1ccc(S(=O)(=O)N2CCN(c3nc(-c4cccs4)nc4ccccc34)CC2)cc1` it was -3.66%; in that of `COc1ccc(-c2nc(N3CCN(S(=O)(=O)c4ccc(C)cc4)CC3)c3ccccc3n2)cc1`, -0.975%; in that of `Cc1ccc(-c2nc(N3CCN(S(=O)(=O)c4ccc(F)cc4)CC3)c3ccc(Cl)cc3n2)cc1`, -14.5%.
The figure for `O=S(=O)(c1cccc(C(F)(F)F)c1)N1CCN(c2nc(-c3cccs3)nc3cc(Cl)ccc23)CC1` is -7.27%.
In the case of `N#Cc1ccccc1S(=O)(=O)N1CCN(c2nc(-c3cccs3)nc3ccccc23)CC1` it was -5.04%; in that of `O=S(=O)(c1ccc(OC(F)(F)F)cc1)N1CCN(c2nc(-c3ccccc3)nc3ccccc23)CC1`, -5.72%.
`O=S(=O)(c1ccc(F)cc1)N1CCN(c2nc(-c3ccccc3)nc3ccccc23)CC1`: the max response was -3.53%.
The figure for `N#Cc1ccccc1S(=O)(=O)N1CCN(c2nc(-c3ccccc3)nc3ccccc23)CC1` is -12.3%.
The figure for `O=[N+]([O-])c1ccccc1S(=O)(=O)N1CCN(c2nc(-c3cccs3)nc3ccccc23)CC1` is -3.63%; for `Cc1ccc(S(=O)(=O)N2CCN(c3nc(-c4ccc(F)cc4)nc4cc(Cl)ccc34)CC2)cc1` it is -4.96%.
In the case of `O=S(=O)(c1ccccc1C(F)(F)F)N1CCN(c2nc(-c3cccs3)nc3ccccc23)CC1` it was -3.11%; in that of `O=S(=O)(c1cccc(Br)c1)N1CCN(c2nc(-c3cccs3)nc3ccccc23)CC1`, -9.65%; in that of `Cc1ccc(S(=O)(=O)N2CCN(c3nc(-c4ccccc4)nc4ccccc34)CC2)cc1`, -13.1%.
As to `CC(=O)c1ccc(S(=O)(=O)N2CCN(c3nc(-c4ccccc4)nc4ccccc34)CC2)cc1`, the max response was -3.56%.
In the case of `O=S(=O)(c1ccccc1)N1CCN(c2nc(-c3cccs3)nc3ccccc23)CC1` it was -12.9%; in that of `O=S(=O)(c1ccccc1F)N1CCN(c2nc(-c3cccs3)nc3ccccc23)CC1`, -14.1%.
